Drawing on PubChem BioAssay, this text covers composite z-score for 36 compounds.

Sequence of Torsin-1A-interacting protein 1 (Homo sapiens) (Q5JTV8 whole entry, looked up): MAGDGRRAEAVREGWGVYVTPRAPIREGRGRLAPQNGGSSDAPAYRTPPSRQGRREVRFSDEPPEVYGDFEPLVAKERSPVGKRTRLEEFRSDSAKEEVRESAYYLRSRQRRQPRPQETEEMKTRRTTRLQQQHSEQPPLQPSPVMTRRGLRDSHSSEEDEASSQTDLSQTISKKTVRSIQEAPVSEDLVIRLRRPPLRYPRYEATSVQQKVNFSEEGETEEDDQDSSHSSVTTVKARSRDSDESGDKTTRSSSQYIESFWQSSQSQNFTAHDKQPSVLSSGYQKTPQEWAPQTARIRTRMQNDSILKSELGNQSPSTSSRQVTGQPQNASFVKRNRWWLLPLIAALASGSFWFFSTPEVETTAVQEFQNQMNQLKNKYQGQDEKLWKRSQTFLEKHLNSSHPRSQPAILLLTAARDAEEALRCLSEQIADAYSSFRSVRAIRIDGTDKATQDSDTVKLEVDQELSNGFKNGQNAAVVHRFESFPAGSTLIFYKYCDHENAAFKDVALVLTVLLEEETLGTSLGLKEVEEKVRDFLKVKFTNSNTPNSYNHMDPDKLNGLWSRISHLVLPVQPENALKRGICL

The test has as its target Torsin-1A-interacting protein 1 (Homo sapiens) (UniProt Q5JTV8). Nature of the test: LAP1 binders from COS7 cell lysate, primary screen, small-molecule microarray, 635/667 nm fluorescence (AID 1116). To be noted: COS7-hLAP1 lysate binding, 635 nm fluorescence, higher = more signal.
The compound `C=C1C(=O)C=C2CN(C(=O)c3ccccc3)[C@@](Cc3ccc(OC)cc3)(C(=O)OC)[C@@H]12` gave a composite z-score of 1.04.
Regarding `COC(=O)[C@@]1(Cc2ccc(F)cc2)[C@H]2c3cc(C(=O)N(C)C)n(C)c3C[C@H]2CN1C(=O)c1ccccc1`, the composite z-score worked out at 0.509.
`COCCCNC(=O)[C@@]1(CCS(=O)(=O)c2ccccc2)COC(c2ccc(OCCCO)cc2)=N1` displayed a composite z-score of 3.1.
Take `CO[C@H]1O[C@H](CO)[C@@H](OC(=O)Nc2ccc3c(c2)OCO3)[C@H](OC(=O)Nc2ccccc2-c2ccccc2)[C@H]1OC(=O)Nc1ccccc1-c1ccccc1`: the composite z-score amounted to 2.06.
The compound `NC(=O)N1C(=O)C2C(C1=O)C1C=C(CCCO)C2C(C2CC2)N1Cc1sc2ccccc2c1Cl` (stereo unspecified) yielded a composite z-score of 1.19.
In turn, `C=CC[C@@]1(C(=O)OC)N=C(c2ccc(OCCCO)cc2)O[C@@H]1c1ccccc1N=[N+]=[N-]` had a composite z-score of 1.66.
Under `C=CCC(OC(C)=O)[C@@H]1[C@@H](N(Cc2ccc(-c3ccccc3)cc2)C(=O)c2cccc3ccccc23)c2cc(OCCCO)ccc2N1C(=O)Cc1ccc(OC)cc1` (stereo partly specified) stands -0.278; under `CCOc1cc(C(O)C2C=CC3C(=O)N(c4ccccc4)C(=O)C3N2Nc2ccccc2F)ccc1O` (stereo unspecified), -0.321; under `C=CCC(OC(C)=O)[C@@H]1[C@@H](N(Cc2cc3ccccc3o2)C(=O)c2cccc3ccccc23)c2cc(OCCCO)ccc2N1C(=O)c1ccc2ccccc2n1` (stereo partly specified), 0.615.
The compound `COc1ccc(C(O)C2C=CC3C(=O)N(C)C(=O)C3N2N(c2ccccc2)c2ccccc2)cc1` (stereo unspecified) registered a composite z-score of 0.74.
Compound `O=C1O[C@@H](c2ccccc2)[C@@H](c2ccccc2)N2[C@@H](c3ccc(OCCO)cc3)[C@]3(C(=O)Nc4ccc(C#CC5(O)CCCCCC5)cc43)[C@@H](C(=O)Nc3nc4ccccc4s3)[C@H]12` had a composite z-score of 1.34.
`COCCOC(=O)N1C(=O)[C@@]2(c3cc(C#CCCO)ccc31)[C@H](C(N)=O)[C@H]1C(=O)O[C@H](c3ccccc3)[C@H](c3ccccc3)N1[C@@H]2c1ccccc1OCCO` registered a composite z-score of 1.08.
Compound `CC1CC/C=C\[C@H]2OC34C=CCN(C(C)(C)C)C(=O)[C@H]3N(CCCO)C(=O)[C@@H]4C2C(=O)O1` (stereo partly specified) registered a composite z-score of 1.42.
The compound `COc1ccc([Si](C)(C)[C@H]2[C@H](CC(=O)N3Cc4ccccc4C[C@H]3CO)O[C@@]3(C(=O)N(C)c4ccccc43)[C@@H]2C)cc1` returned a composite z-score of 0.712.
Consider `Cc1ccc(S[C@]2(C(=O)NCCCN(C)C)CC(=O)N(C3Cc4ccccc4C3)[C@@H]2c2ccc(CO)cc2I)cc1`, for which the composite z-score was 0.157.
To `O=C1O[C@H](c2ccccc2)[C@H](c2ccccc2)N2[C@H]1[C@@H](C(=O)N1CCN(c3ncccn3)CC1)[C@]1(C(=O)Nc3ccc(C#CCCO)cc31)[C@H]2c1ccc(O)cc1` belongs 0.516; to `[N-]=[N+]=Nc1ccccc1C[C@]1(C(=O)N2CCOCC2)N=C(c2ccc(OCCCO)cc2)O[C@H]1c1ccccc1N=[N+]=[N-]`, 1.9.
Compound `COc1ccc(C(=O)Nc2ccc(CN3C(=O)[C@@]4(O[C@@H](CCn5cc(CCO)nn5)[C@H]([Si](C)(C)c5ccc(OC)cc5)[C@H]4C)c4ccccc43)cc2)cc1` showed a composite z-score of 1.09.
For `NC(=O)NCC#Cc1ccc2c(c1)[C@]1(C(=O)N2)[C@H](c2ccc(OCCO)cc2)N2[C@H](c3ccccc3)[C@H](c3ccccc3)OC(=O)[C@H]2[C@@H]1C(=O)NC[C@H](O)c1ccccc1`, the composite z-score came to 0.727.
Turning to `O=C1[C@H]2C=C(I)[C@H](C[C@@H]2c2ccccc2)[C@@]12CO2`, the composite z-score was found to be 0.126.
`CC(C)NC(=O)[C@@H]1c2ccccc2C(=O)N(Cc2ccc(OC(F)(F)F)cc2)[C@H]1c1ccc(CO)cc1` showed a composite z-score of 0.673.
The compound `COc1ccc([Si](C)(C)[C@H]2[C@H](CC(=O)N3Cc4ccccc4C[C@H]3CO)O[C@@]3(C(=O)N(c4ccccc4)c4ccccc43)[C@@H]2C)cc1` displayed a composite z-score of 1.7.
In the case of `CC(C)(C)N1CC=CC23O[C@@H]4/C=C\CCCOC(=O)C4[C@H]2C(=O)N(CCCO)[C@@H]3C1=O` (stereo partly specified), the composite z-score is -1.37.
With `O=C1C2C=CC(C(O)c3ccc([N+](=O)[O-])cc3)N(Nc3ccccc3F)C2C(=O)N1c1ccccc1` (stereo unspecified), the composite z-score was determined as 1.55.
To `COc1ccccc1CN1C(=O)c2ccccc2[C@](Cc2ccccc2I)(C(=O)NCC(C)C)[C@@H]1c1ccc(CO)cc1` belongs 0.078; to `C=C(CCCC)/C(=C/C[C@H](OC(=O)c1ccncc1)c1ccc(OCCO)cc1)c1cnc2ccccc2c1`, 0.49; to `CCCC[C@H]1C[C@@H]1[C@@H]1N(C(C)=O)[C@H](c2cccc(OC)c2)CC12CC2`, 0.632.
Under `O=C1O[C@H](Cc2ccccc2)[C@@H]2[C@H]3C=CCCC=C3CN2[C@H]1Cc1ccc(O)cc1` stands -0.0081; under `COCCOC(=O)N1C(=O)[C@@]2(c3cc(C#CCC(C(=O)OC)C(=O)OC)ccc31)[C@H](C(=O)Nc1nc3ccccc3s1)[C@H]1C(=O)O[C@H](c3ccccc3)[C@H](c3ccccc3)N1[C@@H]2c1ccc(OCCO)cc1`, 1.38; under `CCCCCCc1nc(Cc2cc(OC)c(OC)c(OC)c2)cc2c1[Si](C(C)C)(C(C)C)O[C@H]2c1ccccc1`, -0.142.
Under `COC(=O)c1cccc([C@H]2OC(=CC(=O)OC(C)C)C[C@@H](c3cccc(C(=O)OC)c3)O2)c1` stands 3.27.
For the compound `C=CC[C@]1(C(=O)NCC(O)CO)COC(c2ccc(OCCCO)cc2)=N1` (stereo partly specified), the composite z-score amounted to 1.53.
`COC(=O)[C@@]1(Cc2ccccc2)[C@H]2c3cc(C(=O)N(C)C)n(Cc4ccc(C(F)(F)F)nc4)c3C[C@H]2CN1C(=O)c1ccccc1` had a composite z-score of 1.91.
For the compound `CCCNC(=O)[C@@]1(c2ccc([N+](=O)[O-])cc2)CC(=O)N(C(C)C)[C@@H]1c1ccc(CO)cc1`, the composite z-score is -0.824.
`C[C@@H]1NC(=O)C([C@@H](C)OCc2ccccc2)NC(=O)[C@@]23C(=O)N[C@@H](Cc4ccccc4)C2[C@H](C)[C@@]2(C)O[C@H]2C3/C=C/C/C=C\CNC1=O` (stereo partly specified) showed a composite z-score of -0.215.
Take `CCOC(=O)C1=C[C@@H](C(C)(C)C)N(S(=O)(=O)c2ccc(C)cc2)[C@H]1c1ccc(C#N)cc1`: the composite z-score amounted to 0.918.
